“And” between values parts separate entries of the source, which are not always exact repeats. Identical values can stand only once. The whole screen tested about 5,500 compounds, of which about 2,000 (36%) were called active. Roughly 18% stayed inconclusive and do not appear here. No stated cut-off is given here; in the data, active means normalized growth mostly below about 0.91 (no sharp cut-off); inconclusive means no clear call, values can overlap the other calls; inactive means mostly above about 0.92. This is one part of the list. Where a SMILES comes first, the peptide text is derived from it. Bridges are numbered along the chain shown (N, C = ends). [ ]: non-standard residue; d: D form. The star is where a group is joined. Heptanoyl(6-Me) = CC(C)CCCCC(=O)*; Dab = NCC[CH](N)C(=O)O
Experiment: chemical genetic growth profiling, strain panel (AID 1159580);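 further: tested at 20 µM; growth read once vehicle control cultures reached saturation at 30 °C; 1 = growth at the plate median or of vehicle wells; lower values mean less growth of the strain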
Details: S. cerevisiae deletion strains, growth OD
[1] = locus YHR030C, strain SLT2, active compounds read low
[2] = locus YJL095W, strain BCK1, active compounds read low
[3] = locus YJR066W, strain TOR1, active compounds read low
[4] = locus YLR113W, strain HOG1, active compounds read low
[5] = locus YNL183C, strain NPR1, active compounds read low
[6] = locus YOR231W, strain MKK1, active compounds read low
[7] = locus YPL256C, strain CLN2, active compounds read low

Measured: normalized growth

O=C1CC[C@]23C=CC(=O)NCCCCNCCCNC(=O)/C=C/c4ccc(c2c4)O[C@@H]3C1
inactive: locus YAL021C, strain ccr4, active compounds read low 1.02 | locus YAL026C, strain drs2, active compounds read low 1.04 | locus YAL030W, strain snc1, active compounds read low 1.01 | locus YBL061C, strain skt5, active compounds read low 1.02 | locus YBR009C, strain hhf1, active compounds read low 1.03 | locus YBR021W, strain FUR4, active compounds read low 0.999 | locus YBR023C, strain chs3, active compounds read low 1.02 | locus YBR171W, strain sec66, active compounds read low 1.01 | locus YBR229C, strain ROT2, active compounds read low 1.01 | locus YBR231C, strain swc5, active compounds read low 1.01 | locus YBR279W, strain paf1, active compounds read low 1 | locus YCL011C, strain gbp2, active compounds read low 1 | locus YCL016C, strain dcc1, active compounds read low 1.03 | locus YCL029C, strain bik1, active compounds read low 0.997 | locus YCL061C, strain MRC1, active compounds read low 1 | locus YCL069W, strain vba3, active compounds read low 1.01 | locus YCR088W, strain abp1, active compounds read low 1.02 | locus YDL005C, strain med2, active compounds read low 1.02 | locus YDL035C, strain GPR1, active compounds read low 1.05 | locus YDL040C, strain nat1, active compounds read low 1 | locus YDL074C, strain BRE1, active compounds read low 1.05 | locus YDL101C, strain DUN1, active compounds read low 1 | locus YDL134C, strain PPH21, active compounds read low 0.954 | locus YDL185W, strain tfp1, active compounds read low 0.993 | locus YDL192W, strain arf1, active compounds read low 1.02 | locus YDR001C, strain nth1, active compounds read low 1.01 | locus YDR069C, strain doa4, active compounds read low 1.03 | locus YDR101C, strain arx1, active compounds read low 0.997 | locus YDR137W, strain rgp1, active compounds read low 0.993 | locus YDR150W, strain NUM1, active compounds read low 1.01 | locus YDR159W, strain sac3, active compounds read low 1.03 | locus YDR162C, strain NBP2, active compounds read low 1.02 | locus YDR195W, strain ref2 1.02 | locus YDR297W, strain sur2, active compounds read low 1.01 | locus YDR318W, strain mcm21, active compounds read low 1.01 | locus YDR334W, strain swr1, active compounds read low 1.01 | locus YDR335W, strain msn5, active compounds read low 1.03 | locus YDR388W, active compounds read low 0.993 | locus YDR392W, strain spt3, active compounds read low 1.01 | locus YDR502C, strain sam2, active compounds read low 0.963 | locus YEL003W, strain gim4, active compounds read low 1.01 | locus YEL037C, strain rad23, active compounds read low 1.02 | locus YEL061C, strain CIN8 (second series), active compounds read low 1.01 | locus YEL061C, strain CIN8, active compounds read low 1.01 | locus YER015W, strain faa2, active compounds read low 1.01 | locus YER016W, strain bim1, active compounds read low 1.02 | locus YER110C, active compounds read low 0.981 | locus YER111C, strain swi4, active compounds read low 1.01 | locus YER155C, strain BEM2 (second series), active compounds read low 1.01 | locus YER155C, strain BEM2, active compounds read low 1.01 | locus YER167W, strain BCK2, active compounds read low 1.02 | locus YFR010W, strain ubp6, active compounds read low 1.02 | locus YGL078C, strain dbp3, active compounds read low 0.987 | locus YGL086W, strain mad1, active compounds read low 0.99 | locus YGL167C, strain pmr1, active compounds read low 1.03 | locus YGL173C, strain kem1, active compounds read low 1.02 | locus YGL227W, strain vid30, active compounds read low 1.02 | locus YGL240W, strain doc1, active compounds read low 1.02 | locus YGL248W, strain PDE1, active compounds read low 1 | locus YGL253W, strain hxk2, active compounds read low 1.02 | locus YGR135W, strain pre9, active compounds read low 0.951 | locus YGR252W, strain gcn5, active compounds read low 0.903 | locus YHR027C, strain rpn1, active compounds read low 1 | [1] 1.05 | locus YHR079C, strain IRE1 (second series), active compounds read low 0.995 | locus YHR079C, strain IRE1, active compounds read low 1.04 | locus YHR094C, strain hxt1, active compounds read low 0.993 | locus YHR129C, strain ARP1, active compounds read low 1.01 | locus YHR142W, strain chs7, active compounds read low 1.01 | locus YHR200W, strain rpn10, active compounds read low 0.963 | locus YIL066C, strain RNR3, active compounds read low 1.04 | locus YIL073C, strain SPO22, active compounds read low 0.97 | locus YIL125W, strain kgd1, active compounds read low 0.988 | locus YIR030C, strain dcg1, active compounds read low 0.997 | locus YJL092W, strain hpr5, active compounds read low 1.01 | locus YJL095W, strain BCK1 (second series), active compounds read low 1.04 | [2] 1.01 and 1.04 | locus YJL115W, strain asf1, active compounds read low 1.02 | locus YJL129C, strain trk1, active compounds read low 1.01 | locus YJL134W, strain LCB3, active compounds read low 1.01 | locus YJL154C, strain vps35, active compounds read low 1.01 | locus YJL164C, strain tpk1, active compounds read low 0.974 | locus YJL166W, strain qcr8, active compounds read low 1.04 | locus YJL168C, strain set2, active compounds read low 1 | locus YJL187C, strain SWE1 (second series), active compounds read low 0.99 | locus YJR043C, strain POL32, active compounds read low 1.04 | [3] 0.98 | locus YKL009W, strain mrt4, active compounds read low 1.04 | locus YKL068W, active compounds read low 0.993 | locus YKL085W, strain MDH1 (second series), active compounds read low 0.997 | locus YKL085W, strain MDH1, active compounds read low 0.997 | locus YKL160W, strain elf1, active compounds read low 1.04 | locus YKR001C, strain vps1, active compounds read low 0.977 | locus YKR026C, strain gcn3, active compounds read low 1.01 | locus YKR091W, strain srl3, active compounds read low 1.01 | locus YLL001W, strain dnm1, active compounds read low 0.965 | locus YLL026W, active compounds read low 1.01 | locus YLL041C, strain sdh2, active compounds read low 1.01 | locus YLR027C, strain aat2, active compounds read low 1.01 | locus YLR039C, strain RIC1, active compounds read low 1.08 | locus YLR058C, strain SHM2, active compounds read low 1.01 | locus YLR102C, strain apc9, active compounds read low 0.985 | [4] 0.962 | locus YLR221C, strain rsa3, active compounds read low 1.01 | locus YLR258W, strain gsy2, active compounds read low 1.01 | locus YLR262C, strain YPT6 (second series), active compounds read low 1 | locus YLR268W, strain sec22, active compounds read low 1.01 | locus YLR320W, strain mms22, active compounds read low 1.04 | locus YLR330W, strain CHS5, active compounds read low 1.01 | locus YLR342W, strain FKS1 (second series), active compounds read low 1.04 | locus YLR342W, strain FKS1, active compounds read low 1 | locus YLR357W, strain rsc2, active compounds read low 1.01 | locus YLR370C, strain arc18, active compounds read low 1.02 | locus YLR371W, strain rom2, active compounds read low 1 | locus YLR384C, strain iki3, active compounds read low 1 | locus YLR418C, strain cdc73, active compounds read low 0.959 | locus YML016C, strain PPZ1, active compounds read low 1.01 | locus YML032C, strain rad52, active compounds read low 0.993 | locus YML120C, strain ndi1, active compounds read low 0.993 | locus YML124C, strain tub3, active compounds read low 0.988 | locus YMR058W, strain fet3, active compounds read low 1.02 | locus YMR078C, strain ctf18, active compounds read low 0.986 | locus YMR125W, strain sto1, active compounds read low 1 | locus YMR129W, active compounds read low 1 | locus YMR205C, strain PFK2, active compounds read low 1.01 | locus YMR223W, strain ubp8, active compounds read low 0.969 | locus YMR231W, strain pep5, active compounds read low 1.02 | locus YMR307W, strain GAS1, active compounds read low 1.05 | locus YNL067W, strain RPL9B, active compounds read low 0.976 | locus YNL071W, strain lat1, active compounds read low 1.02 | locus YNL153C, strain GIM3, active compounds read low 0.996 | [5] 0.99 | locus YNL209W, strain ssb2, active compounds read low 1.01 | locus YNL233W, strain BNI4, active compounds read low 0.998 | locus YNL248C, strain rpa49, active compounds read low 1.03 | locus YNL250W, strain rad50, active compounds read low 0.959 | locus YNL271C, strain bni1, active compounds read low 0.999 | locus YNL298W, strain CLA4, active compounds read low 0.997 | locus YNL307C, strain MCK1, active compounds read low 0.983 | locus YNL322C, strain KRE1 (second series), active compounds read low 1.01 | locus YNL322C, strain KRE1, active compounds read low 1.01 | locus YNR049C, strain mso1, active compounds read low 1.03 | locus YNR052C, strain pop2, active compounds read low 0.972 | locus YOL006C, strain TOP1, active compounds read low 1.09 | locus YOL012C, strain htz1 0.612 | locus YOL147C, strain pex11, active compounds read low 0.99 | locus YOR001W, strain rrp6, active compounds read low 1.03 | locus YOR061W, strain CKA2, active compounds read low 1.02 | locus YOR069W, strain VPS5, active compounds read low 1 | locus YOR070C, strain gyp1, active compounds read low 1.02 | locus YOR080W, strain dia2, active compounds read low 1.01 | locus YOR083W, strain WHI5, active compounds read low 1.01 | locus YOR106W, strain vam3, active compounds read low 1.01 | locus YOR136W, strain idh2, active compounds read low 0.979 | locus YOR144C, strain elg1, active compounds read low 0.987 | locus YOR184W, strain ser1, active compounds read low 1.03 | [6] 1.03 | locus YOR265W, strain rbl2, active compounds read low 0.991 | locus YOR270C, strain vph1, active compounds read low 1.07 | locus YOR290C, strain snf2, active compounds read low 1.01 | locus YOR316C, strain cot1, active compounds read low 0.984 | locus YPL051W, strain arl3, active compounds read low 1.02 | locus YPL055C, strain LGE1, active compounds read low 1.04 | locus YPL078C, strain atp4, active compounds read low 1.01 | locus YPL106C, strain sse1, active compounds read low 1.06 | locus YPL240C, strain hsp82, active compounds read low 1.01 | locus YPL241C, strain CIN2, active compounds read low 1.01 | [7] 1.05 | locus YPR119W, strain clb2, active compounds read low 0.992 | locus YPR141C, strain kar3, active compounds read low 0.993 | locus YPR163C, strain tif3, active compounds read low 0.99 | locus YPR167C, strain met16, active compounds read low 0.985 | strain wtn01, active compounds read low 0.99
active: locus YHR013C, strain ard1, active compounds read low 1.41 [resistant]

CCC(C)C1NC(=O)C(CCN)NC(=O)C(NC(=O)C(CCN)NC(=O)C(NC(=O)C(CCN)NC(=O)CCCCC(C)C)C(C)O)CCNC(=O)C(C(C)O)NC(=O)C(CCN)NC(=O)C(CCN)NC(=O)C(C(C)CC)NC1=O (stereo unspecified) ({Heptanoyl(6-Me)}-[Dab]T[Dab][Dab][Dab]II[Dab][Dab]T; lactam 4-C; configuration not given here)
inactive: [1] 0.976 | [2] 0.985 | [3] 0.95 | [4] 0.967 | [5] 0.944 | [6] 0.971 | [7] 0.973

— PubChem BioAssay AID1159580 (chemical genetic matrix, 2015)
